Screening results from PubChem BioAssay.
HT1080 IDH1KD tx: qHTS for induction of synthetic lethality in tumor cells producing 2HG: qHTS for the HT-1080-IDH1KD cell line. HT-1080 IDH1 knockdown viability, ATP luminescence, 48 h. Potency, µM (doses to about 46.1 µM), inactives show at the highest dose activity, negative = toxicity, most hits filed as cytotoxic. 2% of 360,000 active. AID 686971, 2013;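 further: potency means the concentration at half of the fitted maximal effect; 0% = DMSO wells and -100% = cell-free medium wells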
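Knockdown cells (IDH1KD HT-1080) received compounds 2 h after plating at 750 cells/well and were kept 48 h at 37 °C in 5% FBS RPMI. A CellTiter-Glo luminescence read gave % activity for curve fitting.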
TDP1 cell CPT: qHTS for Inhibitors of human tyrosyl-DNA phosphodiesterase 1 (TDP1): qHTS in cells in presence of CPT; chicken DT40 Tdp1-/-;hTDP1 cells + 20 nM CPT, ATP luminescence, 48 h; AID 686979, 2013; Potency, µM (top dose mostly 46.2 µM), inactives show top-dose activity change, negative = growth inhibition, most hits filed as inhibitors; 12% of 420,000 active; further: potency means the concentration at half of the fitted maximal effect; nearly all actives have a fitted effect of over 55% in size
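Chicken DT40 Tdp1-/- cells stably complemented with human TDP1 were seeded at 400 cells/well in medium containing 20 nM camptothecin, exposed to pin-transferred compounds, and grown at 37 °C for at least 48 hr. Viability was read as ATP luminescence.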
ALOX12 inh: Primary qHTS assay for inhibitors of human arachidonate 12S-lipoxygenase (ALOX12): Round 2; purified 12hLO, xylenol orange hydroperoxide absorbance; Potency, µM (highest dose often 108 µM), without a hit: at the top dose activity change, negative = inhibition, hits mostly inhibitors; AID 1671190, 2021; Polyunsaturated fatty acid lipoxygenase ALOX12 (Homo sapiens), P18054; 1.1% of 580,000 active; further: potency means the concentration at half of the fitted maximal effect
Target sequence (P18054 whole entry, looked up): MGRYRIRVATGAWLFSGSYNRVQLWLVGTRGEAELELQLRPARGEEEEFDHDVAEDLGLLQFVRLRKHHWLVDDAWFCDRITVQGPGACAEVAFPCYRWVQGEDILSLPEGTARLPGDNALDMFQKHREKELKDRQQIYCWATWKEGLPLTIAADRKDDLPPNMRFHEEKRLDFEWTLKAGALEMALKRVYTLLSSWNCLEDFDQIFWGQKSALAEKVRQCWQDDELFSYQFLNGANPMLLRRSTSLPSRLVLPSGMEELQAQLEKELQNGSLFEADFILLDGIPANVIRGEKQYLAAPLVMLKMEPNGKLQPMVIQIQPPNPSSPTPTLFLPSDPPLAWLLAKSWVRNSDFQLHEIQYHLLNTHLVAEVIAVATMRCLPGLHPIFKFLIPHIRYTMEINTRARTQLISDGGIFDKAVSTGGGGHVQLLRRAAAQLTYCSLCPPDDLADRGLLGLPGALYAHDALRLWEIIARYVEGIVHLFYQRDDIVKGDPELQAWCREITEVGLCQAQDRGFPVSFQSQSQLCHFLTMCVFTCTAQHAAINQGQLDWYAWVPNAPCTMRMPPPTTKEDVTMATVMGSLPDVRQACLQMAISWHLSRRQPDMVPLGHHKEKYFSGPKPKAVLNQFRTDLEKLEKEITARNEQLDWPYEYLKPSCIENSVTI
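Purified human 12hLO (150 nM final) in 25 mM Hepes, 0.01% Triton X-100, pH 7.0 was preincubated 15 min at room temperature with compound. Then 40 uM arachidonic acid was added, 30 min. Hydroperoxide was read by Fe-XO absorbance ratio 573/405 nm.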
DT40 TDP1 no CPT: qHTS for Inhibitors of human tyrosyl-DNA phosphodiesterase 1 (TDP1): qHTS in cells in absence of CPT. DT40 Tdp1-/- hTDP1 cells, no CPT, ATP luminescence, 48 h. Potency, µM (doses to about 46.2 µM), without a hit: at the top dose activity change, negative = growth inhibition, usual class: inhibitors. 15% of 420,000 active. AID 686978, 2013; further: potency means the concentration at half of the fitted maximal effect; nearly all actives have a fitted effect of over 55% in size
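Chicken DT40 Tdp1-/- cells stably complemented with human TDP1 were seeded at 400 cells/well with DMSO in place of 20 nM camptothecin. After compound pinning, cells grew at least 48 hr at 37 °C; viability read by CellTiter-Glo luminescence.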
HT1080-NT tox: qHTS for induction of synthetic lethality in tumor cells producing 2HG: qHTS for the HT-1080-NT fibrosarcoma cell line; AID 686970, 2013; Potency, µM (doses to about 46.1 µM), for inactives: top-dose activity, negative = less viability, actives largely listed as cytotoxic; HT-1080-NT fibrosarcoma viability, CellTiter-Glo ATP luminescence, 48 h; 1.6% of 360,000 active;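 further: NT is the 2HG producing partner of a matched IDH1 knockdown line; potency means the concentration at half of the fitted maximal effect; 0% = DMSO-treated cells and -100% = media-only wells without cells; nearly all actives have a fitted effect of over 55% in size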
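Viability by CellTiter-Glo luminescence after 48 h compound exposure at 37C of HT-1080-NT cells (750/well, RPMI, 5% FBS). % activity scaled between DMSO wells and medium-only wells, then curve-fitted and categorized by curve class.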
IL1B secr inh: qHTS for Inhibitors of Inflammasome Signaling: IL-1-beta AlphaLISA Primary Screen | AID 743279, 2014 | 4.7% of 360,000 active | THP-1 LPS/ATP IL-1B secretion, AlphaLISA, 16 h; active compounds read low | activity change, % at 57.5 µM; in the data active means activity change below about -50%; inconclusive means mostly about -30% to -49%
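THP-1 cells pretreated 1 hr with compounds (up to 57.5 uM final), then stimulated with LPS (250 ng/mL final) plus ATP (1.25 mM final); secreted IL-1B measured by AlphaLISA after 16 hr, decreased signal indicating inhibition.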
* marks the source's active call; other numbers are inactive results; ? = inconclusive; nt = not tested or not shown; [ ] = another dose, or the depositor's remark. Shown is part of a subset that was picked to be rich in hits. Unless noted, the call rests on the fitted dose curve; in most records, active means well fitted curve in the direction sought with a large enough effect; inconclusive means small, poorly fitted or top-dose-only effect, or another doubt; inactive means no such curve, though single readings can be large; an effect the other way counts as inactive or inconclusive. Unless noted, on the % scale 0 is the no-effect control and ±100 the full control effect.

SMILES	HT1080 IDH1KD tx	TDP1 cell CPT	ALOX12 inh	DT40 TDP1 no CPT	HT1080-NT tox	IL1B secr inh
CN1CCCCC1CCN1c2ccccc2Sc2ccc(S(C)=O)cc21 (stereo not given)	?	?	?	?	?	-52*
O=C1NC(=S)S/C1=C\c1ccc2ccccc2c1	-2%	?	9%	21µM*	0%	-3
O=C(O)CCCCCNc1nc(-c2ccccc2)nc2ccccc12	-12%	-22%	0%	-5%	1%	0
COc1ccccc1-c1nnc(SCC(=O)Nc2c(Cl)cccc2Cl)o1	-15%	18µM*	-3%	21µM*	-8%	-9
CC1(C(=O)Nc2cnc3ccccc3c2)CCN1C(=O)CCc1ccccc1 (stereo not given)	-2%	18µM*	1%	18µM*	6%	-16
CCOC(=O)c1c(C)[nH]c(-c2csc(N)n2)c1C	4.6µM*	-17%	?	?	6.5µM*	42
Cc1cc(C(=O)CSc2nc3ccccc3[nH]2)c(C)n1C	14%	?	-4%	?	11%	-5
COCCn1c(C)cc(C(=O)CSc2nc3ccccc3c(=O)[nH]2)c1C	?	16µM*	-23%	15µM*	-9%	8
COc1cc2c(cc1NC(=S)Nc1cccc(C(F)(F)F)c1)oc1ccccc12	?	23µM*	?	29µM*	?	-4
COc1ccc(CNC(=O)c2ccc(C)cc2)cc1	nt	nt	-13%	nt	nt	nt
CCOC(=O)c1sc(NC(=S)NC(=O)C23CC4CC(CC(C4)C2)C3)cc1C	8%	-1%	35µM*	?	6%	43
Cc1ccc(-c2nc3cccc(C)n3c2Nc2ccc(F)cc2)o1	-20%	?	nt	10µM*	-19%	nt
O=C(NCC1(c2ccccc2)CCC1)c1cc(=O)[nH]c2ccccc12	nt	nt	-1%	nt	nt	nt
O=C(Cn1nnc(-c2ccccc2)n1)Nc1cccc(S(=O)(=O)N2CCOCC2)c1	7%	?	11%	12µM*	7%	-9
C=CCN1C(=O)/C(=C2/Sc3ccc(OC)cc3N2C)SC1=NCc1ccccc1	3%	?	-1%	?	10%	1
COc1ccc(OCC(=O)N(Cc2cccs2)C2CCS(=O)(=O)C2)cc1 (stereo not given)	-3%	-2%	17%	1%	3%	9
COc1ccc(/C=C/C(=O)/C=C/c2ccc(OC)cc2OC)c(OC)c1	nt	?	-1%	?	nt	nt
CC(C)(C)Nc1nc(Oc2ccc(=O)n(-c3ccccc3)n2)nc(N2CCOCC2)n1	-6%	?	0%	21µM*	-2%	-11
CCc1noc(-c2ccn3c(CNC(=O)CCc4cccc(OC)c4)nnc3c2)n1	nt	nt	14%	nt	nt	nt
C/C(=N\Nc1ccc([N+](=O)[O-])cc1[N+](=O)[O-])c1ccc(-n2nncc2C(C)(C)C)cc1	-3%	21µM*	-24%	13µM*	-4%	-12
CCCCCCCCS(=O)(=O)CCSc1cccc2cccnc12	nt	nt	6%	nt	nt	nt
CCc1ccc(NC(=O)c2nccnc2N)cc1	nt	nt	50%	nt	nt	nt
Cc1cccc(OCC(=O)Nc2ccc3c(c2)nc(CCNC(=O)c2ccco2)n3C)c1	nt	23µM*	-3%	-29%	nt	nt
CCCN(CCC)C(=O)Cn1c(=O)n(-c2ccc(OC)cc2)c(=O)c2ccc(C(=O)NCc3ccc(C)cc3)cc21	nt	?	-5%	16µM*	nt	nt
COc1cc(F)ccc1-c1csc(C(C)(O)c2ccccc2)n1 (stereo not given)	?	?	-3%	18µM*	?	12
SMILES	HT1080 IDH1KD tx	TDP1 cell CPT	ALOX12 inh	DT40 TDP1 no CPT	HT1080-NT tox	IL1B secr inh
COc1ccc(-c2c(C)oc3cc(OCC(=O)Nc4nccs4)ccc3c2=O)cc1	nt	nt	-14%	nt	nt	nt
Cc1ccc(OCC(=O)Nc2cccc(-c3nnc(-c4ccccc4)o3)c2)c(C)c1	?	12µM*	0%	12µM*	?	36
COc1ccc(Cl)cc1NC(=S)Nc1ccccc1C	-1%	?	?	23µM*	15%	-10
CCc1cc(CC)n(-c2nc3c(c(=O)[nH]c(=O)n3C)n2Cc2ccccc2)n1	nt	nt	15%	nt	nt	nt
COc1cc2[nH]c(=O)c(C(=O)NCc3ccccc3Cl)c(O)c2cc1OC	3%	15µM*	26%	18µM*	19%	-10
CCn1c(=O)c2sccc2n2c(CCC(=O)NCc3ccc(Cl)cc3)nnc12	nt	?	-13%	21µM*	nt	nt
O=C(NN=Cc1c(F)c(F)c(F)c(F)c1F)c1ccc(NS(=O)(=O)c2cccs2)cc1	-3%	?	2%	?	-1%	-99*
CC(C)c1noc(-c2cn(C3CCN(C(=O)c4cccc(Br)c4)C3)nn2)n1 (stereo not given)	nt	nt	12%	nt	nt	nt
Cc1cc2nc3n(c(=O)c2n1CC(=O)Nc1ccc(F)cc1)CCCCC3	nt	nt	8%	nt	nt	nt
O=C(O)/C=C/c1cc(F)ccc1F	nt	nt	6%	nt	nt	nt
CCCCNC(=O)C1(C)CCCCN1Cc1ccc(OCc2ccccc2)cc1 (stereo not given)	?	21µM*	-2%	21µM*	?	-25
CC(C)(C)OC(=O)N1CCC(NC(=O)c2[nH]cnc2C(=O)Nc2ccc(Br)cc2F)CC1	11%	21µM*	-1%	18µM*	10%	2
